# Source: PubChem BioAssay
# Lassa entry inh – Lassa virus entry inhibition. AID 540256. actives 1.2% (n = 300,000). Lassa virus pseudotype entry inhibition, cell reporter. Potency, µM (top dose mostly 37.9 µM), for inactives: top-dose activity change, negative = inhibition, usual class: inhibitors; calls by dose curve; tested in HEK293 cells; further: potency means the concentration at half of the fitted maximal effect; on the % scale 0 is the no-effect control and ±100 the full control effect; nearly all actives have a fitted effect of over 50% in size
# SARS PLpro yeast – blocks SARS-CoV papain-like protease in a yeast assay; Potency, µM (highest dose often 32.9 µM), for inactives: at the highest dose activity, positive = growth rescue, most hits filed as activators; S. cerevisiae expressing SARS-CoV PLpro, growth rescue; actives 0.19% (n = 330,000); calls by dose curve; further: potency means the concentration at half of the fitted maximal effect; 0% is about no effect; nearly all actives have a fitted effect of over 55% in size
# HCV inhibitor – blocks hepatitis C virus; Huh7.5.1 HCVcc-Cre infection, luciferase reporter, 44 h; Potency, µM (top dose mostly 41.8 µM), inactives show at the top dose activity change, negative = inhibition, actives largely listed as inhibitors; actives 3.4% (n = 340,000); AID 651820; active means well fitted inhibition curve with a large enough effect; inconclusive means small, poorly fitted or top-dose-only effect, or another doubt; inactive means no such curve, though single readings can be large or run the other way; further: potency means the concentration at half of the fitted maximal effect; on the % scale 0 is the no-effect control and ±100 the full control effect
#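 A cell-based infection assay in which seeded cells (1,000 per well) receive test compound after 4 h, are inoculated with HCVcc-Cre at approximately 0.5 moi, and are incubated 44 h before luminescence detection.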
# Marburg entry inh – Marburg virus entry inhibition. Marburg virus pseudotyped entry inhibition, cell reporter. Potency, µM (titrated, usually from 37.8 µM), inactives show top-dose activity change, negative = inhibition, usual class: inhibitors. actives 1.8% (n = 300,000). AID 540276; calls by dose curve; tested in HEK293 cells; further: potency means the concentration at half of the fitted maximal effect; on the % scale 0 is the no-effect control and ±100 the full control effect
# HCMV antiviral – human cytomegalovirus inhibition; HFF cells, HCMV-luciferase reporter, 72 h; active compounds read low; activity change, negative = inhibition, % at 57.5 µM; actives 4.5% (n = 410,000); in the data active means activity change below about -60%; inconclusive means no clear call, values can overlap the other calls; inactive means above about -39%; further: on the % scale 0 is the no-effect control and ±100 the full control effect
#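 Screen run at 2 compound doses on HFFs infected with reporter HCMV, MOI 1 PFU/cell. Luciferase activity from cell lysates at 72 h post infection gave inhibition relative to buffer-only and Salinomycin wells.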
# FMDV antiviral – foot and mouth disease virus antiviral activity | FMDV antiviral cell-based qHTS | Potency, µM (series often up to 57.9 µM), inactives show at the highest dose activity change, negative = inhibition, most hits filed as inhibitors | actives 1.2% (n = 410,000) | AID 1159524; calls by dose curve; tested in HEK293T cells; further: read-out not given here; potency means the concentration at half of the fitted maximal effect; on the % scale 0 is the no-effect control and ±100 the full control effect; nearly all actives have a fitted effect of over 45% in size
# An asterisk follows results filed as active; ? = inconclusive; . = no result shown; + = active, no number; [ ] = remark or other dose. Rows were chosen to be rich in hits. Some 8% of all compounds tested hit in one or more screens of this group.
SMILES,Lassa entry inh,SARS PLpro yeast,HCV inhibitor,Marburg entry inh,HCMV antiviral,FMDV antiviral
CCOc1ccccc1NC(=O)c1cccc2ccccc12,-11%,-13%,?,-17%,-32,-5%
O=C(Nc1cccc(OC(F)(F)F)c1)c1cnc(N2CCN(Cc3cccc(C(F)(F)F)c3)C2=O)o1,.,.,.,.,-10,.
CCOc1ccc(CCN2C(=S)N([C@@H](CC(C)C)CN3CCCC3CN3C(=S)NC[C@@H]3Cc3ccc(O)cc3)C[C@@H]2Cc2ccc(O)cc2)cc1 (stereo partly drawn),.,.,11µM*,.,-84*,?
COc1ccc2c(c1)c1c(c(=O)n(Cc3ccccc3)c(=O)n1Cc1ccccc1)n2C,6%[46.1 µM],.,.,.,7,-19%
O=C(N/N=C/c1ccc(O)cc1)c1cc(-c2ccccc2)nc2ccccc12,.,1%,-14%,.,-76*,17%
CCOC(=O)c1sc(NC(C)=O)nc1C,-15%,-3%,-25%,?,21,.
COc1ccccc1CNC(=O)COC(=O)Cc1c[nH]c2ccccc12,-2%,1%,16%,19%,6,-21%
COc1cc2ncnc(NCc3ccccc3)c2cc1OC,-2%,4%,-12%,?,-19,-23%
COc1ccc(OC)c(NC(=O)c2nc(S(=O)(=O)Cc3ccc(F)cc3)ncc2Cl)c1,?,.,.,?,-97*,22µM*
CCN(CC)C(=O)Cn1c(SCCOc2ccc(Cl)cc2)nc2ccccc21,-7%[46.1 µM],.,.,8%[46.1 µM],-6,-17%
Cc1cccc(Nc2ncnc(N)c2[N+](=O)[O-])n1,-4%[46.1 µM],1%,11%,0%[46.1 µM],-79*,-13%
Cc1cccc2c1NC(=O)/C2=C\C(=O)c1cccs1,?,-27%,30%,?,-10,?
CCOc1ncccc1C(=O)Nc1cc(S(=O)(=O)N(CC)CC)ccc1N1CCOCC1,.,-3%,?,.,-66*,?
O=C(CCN1N=C(c2ccccc2)CCC1=O)NC1CCCCC1,.,.,.,.,-77*,5%
Cn1c(-c2ccc3ccccc3n2)[n+](C)c2ccccc21,-14%,0%,?,-17%[46.1 µM],-72*,19%
Cc1ccc(NC(=O)c2ccc([N+](=O)[O-])o2)cc1S(=O)(=O)N1CCOCC1,?,-3%,10µM*,?,-95*,-25%
CCOc1ccccc1C(=O)Nc1cccc(-c2ccc3nncn3n2)c1,?,-5%,?,7.1µM*,?,-29%
NC(=O)CC(NC(=O)c1ccccc1)c1ccc(N2CCC(Cc3ccccc3)CC2)c([N+](=O)[O-])c1 (stereo not drawn),.,3%,?,.,-67*,?
COc1ccc(NC(=O)c2c(NCc3cccs3)sc3c2CCCCC3)cc1,-3%[46.1 µM],.,.,.,-3,58%
CCCCN1/C(=C/c2cccc[n+]2C)Sc2cc(NC(C)=O)ccc21,.,-3%,-7%,.,4,-6%
O=c1c(O[C@@H]2O[C@H](CO)C(O)C2O)c(-c2ccc(O)c(O)c2)oc2cc(O)cc(O)c12 (stereo partly drawn),.,1%,18%,.,.,-17%
CCCc1ccc(C(C)NC(=S)NCc2ccc(F)cc2)cc1 (stereo not drawn),?,5%,-12%,?,-27,?
COC(=O)c1c(OCc2cccnc2)cc(=O)n2c1CCN(C(=O)c1c3c(nn1C)CCCC3)CC2,.,.,.,.,.,-17%
Cc1ccc(Cl)cc1NC(=O)C1CCCN(S(=O)(=O)c2c(C)noc2C)C1 (stereo not drawn),-3%,3%,4%,-16%,10,?
CCOCCCNC(=O)c1ccc(N(C)S(=O)(=O)c2ccc(OC)cc2)cc1,-4%,1%,-4%,14%,-103*,1%
SMILES,Lassa entry inh,SARS PLpro yeast,HCV inhibitor,Marburg entry inh,HCMV antiviral,FMDV antiviral
COc1ccc(N(CC(=O)Nc2ccc3c(c2)OCCO3)S(=O)(=O)c2cccc(C)c2)cc1,?,5%,?,?,-77*,-7%
O=C(Nc1cccc(NC(=O)c2cc([N+](=O)[O-])ccc2Cl)n1)c1cc([N+](=O)[O-])ccc1Cl,.,.,1.1µM*,.,.,13µM*
COc1cc(/C=N/n2c(-c3ccc4c(c3)NC(=O)CO4)csc2=Nc2cccc(C)c2)ccc1O,23µM*,-1%,7.1µM*,?,-96*,?
COc1cc2c(cc1NC(=O)COC(=O)CNC(=O)c1ccccc1)oc1ccccc12,24%,0%,10µM*,-10%[46.1 µM],?,56%
Cc1csc(-c2cc(C(=O)NCc3ccc(F)cc3)n[nH]2)c1,.,.,.,.,-64*,12%
COc1ccc(-c2nnc(C3CCN(S(=O)(=O)c4cccc(Cl)c4)CC3)o2)cc1,12%[46.1 µM],.,.,-2%[46.1 µM],-94*,-22%
Cn1cccc1C(=O)OCC(=O)N1CCc2ccccc21,.,-3%,3%,.,18,69%
COC(=O)CC=C[C@@H](C)[C@H](NC(=O)OC)c1ccccc1Br,.,.,.,-29%[14.2 µM],.,.
Cc1sc2nc(SCC(=O)NCc3ccco3)n(Cc3ccccc3)c(=O)c2c1C,-6%,6%,2.2µM*,-1%,-15,-14%
COc1cc(/C=N/NS(=O)(=O)c2ccc(C)cc2)ccc1OCc1ccc(C(=O)O)cc1,6.3µM*,-2%,13%,?,2,-37%
CNCCCOc1ccc(Cl)cc1C(C)(C)C,-26%[46.1 µM],0%,-28%,?,-12,-10%
NS(=O)(=O)c1ccc(CCNC(=O)c2cc(-c3cc(Cl)ccc3O)n[nH]2)cc1,.,2%,-19%,.,-80*,0%
COC(=O)Cc1ccc(NC(=S)N2CCN(c3ccc(OC)cc3)CC2)cc1,-19%,12%,1%,-3%,53,-16%
CCS(=O)(=O)Nc1cc(C(=O)N2CCCN(C=O)CC2)c2c(c1)nc(-c1ccccc1)n2C,.,.,.,.,.,0%
CCOC(=O)c1ccc(N=c2sc(C(=O)OC)cc(=O)n2C2CC2)cc1,-1%,6%,-5%,-1%,15,?
CC(C(=O)O)C1CCC2C3CC=C4CC(O)CC[C@@]4(C)C3CC[C@]12C (stereo partly drawn),.,.,.,.,.,-7%
COc1ccc(-c2nc3cc(C)ccc3cc2CN(C(=O)c2ccc(C)s2)C2CC2)cc1OC,.,.,.,.,.,-14%
CC1(C)C(=O)CC[C@]2(C)C3C(=O)C=C4[C@H]5C[C@@](C)(C(=O)O)CC[C@]5(C)CC[C@]4(C)[C@]3(C)CC[C@@H]12 (stereo partly drawn),.,1%,18%,.,13,-16%
CCOC(=O)c1ccc(NC(=O)c2ccc3c(c2)NC(=O)c2ccccc2S3)cc1,.,.,.,-14%[46.1 µM],15,?
CCc1c(C#N)c(SCCC(=O)Nc2ccc(C)cc2)nc2c1C(=O)CC(C)(C)C2,-4%,-2%,8.9µM*,1%,-29,-9%
CCC(=O)N1N=C(c2ccc(NS(=O)(=O)c3ccc(C)cc3)cc2)CC1c1ccco1 (stereo not drawn),.,1%,11µM*,.,81,26%
C=CCN(c1ccc(C(=O)Nc2ccc(C)c(C)c2)cc1)S(C)(=O)=O,4%,1%,?,?,-69*,?
CCOc1ccc(-c2nc(CSCC(=O)N3CCN(c4cccc(OC)c4)CC3)c(C)o2)cc1,.,-14%,13µM*,2%,-77*,20µM*
CCOC(=O)c1ccc(N2CCN(c3cccc(Cl)c3)CC2)c(NC(=O)Nc2ccc(OC)cc2OC)c1,?,.,.,.,42,-27%
c1ccc(-c2ccc([C@H](c3ccccc3)n3ccnc3)cc2)cc1,.,.,.,-56%,.,.
